Assay results as given in the supplement of paper PMC10849652.
Of roughly 7,900 targets only a part is listed; those with a hit were picked by preference. About 0.6% of all pairs of compound and target were hits. Unmarked numbers belong to inactive results.

Assays:
Experiment in all cases: log2 fold change, soluble protein after heating vs DMSO (PISA); higher = thermal stabilisation; K562 cells, 10 uM, 30 min; active = over 0.2 and 3.5 SD of the protein, either way, in both replicates (recomputed)
bafetinib = compound: Cc1ccc(NC(=O)c2ccc(CN3CC[C@H](N(C)C)C3)c(C(F)(F)F)c2)cc1Nc1nccc(-c2cncnc2)n1 [bafetinib]
How it was run: (§1)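 Thermal stability values are relative to control samples and come from duplicates. They are expressed as log2 fold changes. For measurement, K562 cells (2×10^6 cells/mL) received 10 μM compound for 30 min, and aliquots were heated for 3 min over 48°C-58°C, pooled, and extracted at 4°C in PBS with 0.5% NP-40. Soluble protein, the supernatant after 21,000xg for 90 min, was quantified by TMTpro 16plex LC-MS/MS with equalised channel sums.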

[1] = compound: Cc1cccc(CC(=O)N2CCc3c2ccc(-c2cn(C)c4ncnc(N)c24)c3F)n1
How it was run: as §1

nilotinib = compound: Cc1cn(-c2cc(NC(=O)c3ccc(C)c(Nc4nccc(-c5cccnc5)n4)c3)cc(C(F)(F)F)c2)cn1 [nilotinib]
How it was run: as §1

[2] = compound: Cc1nc(Nc2n[nH]c3c2CN(C(=O)N[C@H](CN(C)C)c2ccccc2)C3(C)C)c2sccc2n1
How it was run: as §1

dasatinib = compound: Cc1nc(Nc2ncc(C(=O)Nc3c(C)cccc3Cl)s2)cc(N2CCN(CCO)CC2)n1 [dasatinib]
How it was run: as §1

[3] = compound: Cc1ncc(-c2ccnc(Nc3ccc(S(C)(=O)=O)cc3)n2)n1C(C)C
How it was run: as §1

[4] = compound: Cn1cc(-c2ccc3c(c2)CCN3C(=O)Cc2cccc(C(F)(F)F)c2)c2c(N)ncnc21
How it was run: as §1

[5] = compound: Cn1cc(-c2ccc3nnc(C(F)(F)c4ccc5ncccc5c4)n3n2)cn1
How it was run: as §1

tipifarnib = compound: Cn1cncc1[C@@](N)(c1ccc(Cl)cc1)c1ccc2c(c1)c(-c1cccc(Cl)c1)cc(=O)n2C [tipifarnib]
How it was run: as §1

mubritinib = compound: FC(F)(F)c1ccc(/C=C/c2nc(COc3ccc(CCCCn4ccnn4)cc3)co2)cc1 [mubritinib]
How it was run: as §1

UniProt Q9H081, sequence (Q9H081 whole entry, looked up): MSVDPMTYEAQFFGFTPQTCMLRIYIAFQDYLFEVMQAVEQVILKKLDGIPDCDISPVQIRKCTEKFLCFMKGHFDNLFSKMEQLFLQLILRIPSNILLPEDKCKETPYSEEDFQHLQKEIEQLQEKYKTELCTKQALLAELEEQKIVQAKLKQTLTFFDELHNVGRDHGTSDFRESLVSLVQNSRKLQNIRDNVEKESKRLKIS
UniProt Q15102, sequence (Q15102 whole entry, looked up): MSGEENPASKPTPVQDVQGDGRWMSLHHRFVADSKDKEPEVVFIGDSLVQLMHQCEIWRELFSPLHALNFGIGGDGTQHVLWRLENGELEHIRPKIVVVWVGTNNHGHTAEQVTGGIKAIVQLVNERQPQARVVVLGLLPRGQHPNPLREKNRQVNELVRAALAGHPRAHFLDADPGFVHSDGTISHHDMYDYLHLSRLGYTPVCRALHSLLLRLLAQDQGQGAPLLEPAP
UniProt O00566, sequence (O00566 whole entry, looked up): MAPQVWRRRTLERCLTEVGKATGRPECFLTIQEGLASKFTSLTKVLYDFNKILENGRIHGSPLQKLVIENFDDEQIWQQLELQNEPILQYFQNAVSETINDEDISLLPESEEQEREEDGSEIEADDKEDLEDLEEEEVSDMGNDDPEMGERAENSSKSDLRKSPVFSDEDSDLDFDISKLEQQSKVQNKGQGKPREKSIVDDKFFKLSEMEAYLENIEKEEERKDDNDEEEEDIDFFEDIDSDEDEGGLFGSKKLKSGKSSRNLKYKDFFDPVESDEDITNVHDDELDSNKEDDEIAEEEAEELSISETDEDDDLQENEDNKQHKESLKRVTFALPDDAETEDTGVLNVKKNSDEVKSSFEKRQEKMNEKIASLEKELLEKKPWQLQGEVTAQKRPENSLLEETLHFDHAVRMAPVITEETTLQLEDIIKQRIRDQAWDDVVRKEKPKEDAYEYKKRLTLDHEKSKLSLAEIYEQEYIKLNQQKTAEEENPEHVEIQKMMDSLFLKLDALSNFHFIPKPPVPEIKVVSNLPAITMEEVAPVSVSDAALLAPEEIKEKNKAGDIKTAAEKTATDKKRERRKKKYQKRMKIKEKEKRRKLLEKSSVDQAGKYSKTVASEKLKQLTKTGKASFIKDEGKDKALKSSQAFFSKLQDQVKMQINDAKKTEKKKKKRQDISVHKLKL
UniProt O60313, sequence (O60313 whole entry, looked up): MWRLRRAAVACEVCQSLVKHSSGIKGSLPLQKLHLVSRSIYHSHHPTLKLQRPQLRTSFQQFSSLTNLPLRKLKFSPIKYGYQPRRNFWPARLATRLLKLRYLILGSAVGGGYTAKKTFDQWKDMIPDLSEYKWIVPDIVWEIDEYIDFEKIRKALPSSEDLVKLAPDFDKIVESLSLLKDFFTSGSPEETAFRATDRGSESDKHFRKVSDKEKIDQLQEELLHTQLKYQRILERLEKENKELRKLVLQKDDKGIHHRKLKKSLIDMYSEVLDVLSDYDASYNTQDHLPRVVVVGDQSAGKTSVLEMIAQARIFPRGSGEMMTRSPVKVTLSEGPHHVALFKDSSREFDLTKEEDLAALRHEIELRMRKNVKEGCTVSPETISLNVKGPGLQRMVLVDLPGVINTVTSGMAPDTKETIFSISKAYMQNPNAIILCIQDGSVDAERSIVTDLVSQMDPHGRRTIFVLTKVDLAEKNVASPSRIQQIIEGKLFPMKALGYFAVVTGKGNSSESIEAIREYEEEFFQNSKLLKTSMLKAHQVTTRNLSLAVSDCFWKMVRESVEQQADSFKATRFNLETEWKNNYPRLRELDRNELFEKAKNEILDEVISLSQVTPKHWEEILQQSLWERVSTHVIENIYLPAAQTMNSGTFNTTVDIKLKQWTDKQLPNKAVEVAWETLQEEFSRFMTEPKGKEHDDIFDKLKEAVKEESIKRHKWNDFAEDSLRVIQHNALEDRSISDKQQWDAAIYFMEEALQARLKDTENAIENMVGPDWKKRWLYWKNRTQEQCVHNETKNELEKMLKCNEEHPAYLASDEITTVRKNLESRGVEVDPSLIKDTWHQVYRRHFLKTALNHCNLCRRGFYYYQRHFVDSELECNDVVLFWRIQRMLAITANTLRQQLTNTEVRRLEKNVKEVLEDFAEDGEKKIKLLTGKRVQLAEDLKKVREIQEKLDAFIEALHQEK
UniProt P03891, sequence (P03891 whole entry, looked up): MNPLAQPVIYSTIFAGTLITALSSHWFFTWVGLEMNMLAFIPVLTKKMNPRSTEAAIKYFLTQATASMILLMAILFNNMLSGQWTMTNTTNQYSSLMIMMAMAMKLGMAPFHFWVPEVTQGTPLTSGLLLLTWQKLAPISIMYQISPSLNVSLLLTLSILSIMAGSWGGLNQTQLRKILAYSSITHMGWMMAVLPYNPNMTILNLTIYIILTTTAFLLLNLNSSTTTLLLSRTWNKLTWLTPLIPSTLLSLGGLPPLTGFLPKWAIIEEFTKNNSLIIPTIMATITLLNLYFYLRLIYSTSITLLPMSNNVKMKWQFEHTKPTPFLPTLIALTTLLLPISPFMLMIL
UniProt Q8N5F7, sequence (Q8N5F7 whole entry, looked up): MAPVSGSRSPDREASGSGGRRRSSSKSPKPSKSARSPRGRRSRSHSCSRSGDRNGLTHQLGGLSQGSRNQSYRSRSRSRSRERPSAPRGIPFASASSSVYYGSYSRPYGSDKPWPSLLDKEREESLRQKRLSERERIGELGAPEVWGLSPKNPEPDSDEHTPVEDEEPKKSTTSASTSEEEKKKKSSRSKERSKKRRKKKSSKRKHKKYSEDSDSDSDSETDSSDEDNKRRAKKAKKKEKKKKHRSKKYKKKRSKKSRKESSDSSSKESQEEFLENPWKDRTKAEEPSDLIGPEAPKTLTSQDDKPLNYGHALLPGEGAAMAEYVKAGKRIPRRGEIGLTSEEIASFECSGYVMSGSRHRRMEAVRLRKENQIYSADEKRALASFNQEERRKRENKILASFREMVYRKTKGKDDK
UniProt Q12769, sequence (Q12769 whole entry, looked up): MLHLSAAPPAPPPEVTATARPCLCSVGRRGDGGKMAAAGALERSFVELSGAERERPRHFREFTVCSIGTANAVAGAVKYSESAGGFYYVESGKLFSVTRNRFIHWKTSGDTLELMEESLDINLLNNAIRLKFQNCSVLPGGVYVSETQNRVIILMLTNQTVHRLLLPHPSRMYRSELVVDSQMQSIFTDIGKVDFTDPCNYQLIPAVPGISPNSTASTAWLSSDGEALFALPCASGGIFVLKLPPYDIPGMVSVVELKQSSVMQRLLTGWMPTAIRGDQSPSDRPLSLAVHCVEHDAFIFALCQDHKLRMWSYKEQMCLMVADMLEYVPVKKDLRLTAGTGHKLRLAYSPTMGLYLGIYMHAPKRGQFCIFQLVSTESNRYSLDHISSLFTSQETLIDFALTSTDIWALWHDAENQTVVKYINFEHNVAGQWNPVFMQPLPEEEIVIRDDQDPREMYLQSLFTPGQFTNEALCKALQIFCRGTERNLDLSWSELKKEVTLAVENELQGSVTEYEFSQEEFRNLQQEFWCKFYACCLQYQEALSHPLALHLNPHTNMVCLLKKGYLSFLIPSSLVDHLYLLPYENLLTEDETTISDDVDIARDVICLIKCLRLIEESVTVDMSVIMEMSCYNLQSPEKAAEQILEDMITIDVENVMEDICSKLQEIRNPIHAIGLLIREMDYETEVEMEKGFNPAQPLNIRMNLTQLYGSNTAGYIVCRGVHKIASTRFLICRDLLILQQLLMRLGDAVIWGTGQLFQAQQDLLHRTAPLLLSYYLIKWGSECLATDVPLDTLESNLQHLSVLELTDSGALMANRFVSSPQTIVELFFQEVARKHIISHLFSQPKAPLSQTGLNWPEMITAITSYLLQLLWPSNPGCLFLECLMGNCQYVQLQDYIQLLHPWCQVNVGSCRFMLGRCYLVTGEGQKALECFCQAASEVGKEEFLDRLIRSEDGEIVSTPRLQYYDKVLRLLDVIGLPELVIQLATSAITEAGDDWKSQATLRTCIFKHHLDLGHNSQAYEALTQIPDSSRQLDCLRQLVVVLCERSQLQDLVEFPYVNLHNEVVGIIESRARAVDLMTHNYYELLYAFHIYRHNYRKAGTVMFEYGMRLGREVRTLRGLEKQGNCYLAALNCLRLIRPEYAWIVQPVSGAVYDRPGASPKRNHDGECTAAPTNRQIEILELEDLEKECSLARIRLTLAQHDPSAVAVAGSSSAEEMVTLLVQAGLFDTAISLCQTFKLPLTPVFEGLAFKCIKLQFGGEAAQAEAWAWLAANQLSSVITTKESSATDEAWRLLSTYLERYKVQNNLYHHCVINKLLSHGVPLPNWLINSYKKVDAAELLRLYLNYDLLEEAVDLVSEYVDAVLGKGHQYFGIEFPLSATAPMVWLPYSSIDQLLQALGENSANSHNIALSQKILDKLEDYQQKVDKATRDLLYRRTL
UniProt P55209, sequence (P55209 whole entry, looked up): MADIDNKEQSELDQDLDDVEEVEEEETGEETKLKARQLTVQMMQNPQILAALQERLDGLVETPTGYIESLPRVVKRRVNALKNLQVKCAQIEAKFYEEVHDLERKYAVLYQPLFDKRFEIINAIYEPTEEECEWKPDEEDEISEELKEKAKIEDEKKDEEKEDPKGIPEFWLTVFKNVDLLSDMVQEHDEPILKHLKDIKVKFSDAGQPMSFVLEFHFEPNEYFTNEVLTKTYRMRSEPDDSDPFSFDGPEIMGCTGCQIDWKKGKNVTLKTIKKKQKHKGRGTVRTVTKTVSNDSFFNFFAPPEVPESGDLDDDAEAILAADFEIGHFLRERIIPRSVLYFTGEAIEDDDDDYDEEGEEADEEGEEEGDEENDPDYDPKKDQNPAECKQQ
UniProt Q8WVJ2, sequence (Q8WVJ2 whole entry, looked up): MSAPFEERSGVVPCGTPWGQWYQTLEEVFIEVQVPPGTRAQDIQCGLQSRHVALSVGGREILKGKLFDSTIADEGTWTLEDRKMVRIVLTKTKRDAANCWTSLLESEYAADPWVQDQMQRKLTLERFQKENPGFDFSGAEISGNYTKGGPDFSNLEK
UniProt P15531, sequence (P15531 whole entry, looked up): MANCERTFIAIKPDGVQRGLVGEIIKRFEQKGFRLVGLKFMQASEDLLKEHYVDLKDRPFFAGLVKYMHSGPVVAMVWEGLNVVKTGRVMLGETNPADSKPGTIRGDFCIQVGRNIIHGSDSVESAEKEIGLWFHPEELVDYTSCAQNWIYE

| Target | log2 fold change (bafetinib) | log2 fold change [1] | log2 fold change (nilotinib) | log2 fold change [2] | log2 fold change (dasatinib) | log2 fold change [3] | log2 fold change [4] | log2 fold change [5] | log2 fold change (tipifarnib) | log2 fold change (mubritinib) |
| --- | --- | --- | --- | --- | --- | --- | --- | --- | --- | --- |
| NME1 isoform 2 (UniProt P15531) | 0.011 | -0.175 | -0.115 | 0.182 | -0.286 | -0.003 | 0.088 | -0.013 | 0.06 | -0.103 |
| MT-ND2 (UniProt P03891) | 0 | -0.173 | -0.006 | 0.018 | -0.459 (active) | -0.171 | 0.279 | 0.11 | 0.383 | -0.01 |
| MSH3 (UniProt P20585) | -0.012 | 0.051 | -0.046 | -0.014 | -0.038 | 0.052 | -0.032 | 0.009 | -0.029 | 0.167 |
| PAFAH1B3 (UniProt Q15102) | 0.003 | 0.058 | 0.008 | -0.031 | -0.065 | -0.011 | 0.192 | 0.039 | -0.163 | 0.075 |
| NA, A0A0B4J2A0 | -0.066 | 0.024 | 0.035 | -0.024 | -0.111 | 0.006 | 0.025 | -0.015 | 0.007 | -0.011 |
| NAP1L1 (UniProt P55209) | -0.018 | -0.094 | 0.009 | -0.044 | 0.05 | 0.022 | -0.004 | -0.039 | 0.001 | -0.014 |
| NKAP (UniProt Q8N5F7) | -0.016 | -0.081 | 0.059 | -0.792 (active) | 0.086 | 0.015 | -0.033 | -0.253 | -0.138 | -0.169 |
| MTOR (UniProt P42345) | -0.018 | 0.014 | -0.158 | 0.068 | -0.166 | -0.069 | 0.004 | 0.037 | -0.12 | 0.068 |
| NUMB (UniProt P49757) | -0.013 | 0.022 | -0.05 | -0.078 | 0.017 | -0.12 | 0.063 | -0.008 | 0.059 | -0.053 |
| NUP210 (UniProt Q8TEM1) | -0.178 | 0.053 | -0.125 | -0.009 | -0.118 | -0.038 | 0.055 | 0 | -0.039 | 0.034 |
| MIS12 (UniProt Q9H081) | -0.05 | 0.017 | -0.062 | -0.048 | -0.114 | 0.037 | -0.028 | 0.005 | 0.016 | 0.071 |
| OGFR (UniProt Q9NZT2) | -0.041 | 0.114 | -0.024 | -0.093 | -0.114 | -0.008 | 0.036 | -0.002 | 0.025 | 0.328 (active) |
| MPHOSPH10 (UniProt O00566) | 0.137 | -0.045 | -0.055 | -0.028 | 0.138 | -0.199 | -0.259 | -0.001 | 0.246 | -0.069 |
| NEDD4 isoform 4 (UniProt P46934) | -0.067 | 0.054 | -0.047 | -0.083 | -0.068 | 0.052 | -0.016 | 0.027 | -0.024 | 0.008 |
| NDUFA9 (UniProt Q16795) | -0.019 | 0.033 | -0.056 | 0.005 | -0.127 | 0.012 | 0.002 | -0.007 | -0.033 | 0.223 (active) |
| NCAPD2 (UniProt Q15021) | 0.03 | 0.045 | -0.078 | -0.071 | -0.159 | 0.08 | -0.035 | 0.018 | -0.148 | 0.033 |
| MRPS18B (UniProt Q9Y676) | 0.125 | 0.055 | -0.154 | 0.098 | -0.024 | -0.342 | 0.005 | 0.081 | -0.059 | 0.172 |
| NPEPPS (UniProt P55786) | 0.031 | 0.011 | 0.002 | 0.121 | -0.083 | -0.063 | 0.085 | 0.02 | -0.032 | 0.102 |
| PAK1 isoform 2 (UniProt Q13153) | -0.017 | 0.04 | 0.03 | 0.036 | -0.025 | -0.027 | 0.041 | 0.035 | -0.004 | 0.015 |
| NOP53 (UniProt Q9NZM5) | 0.189 | 0.059 | 0.039 | 0.217 | 0.147 | 0.027 | -0.339 | -0.178 | 0.161 | -0.202 |
| ORC3 isoform 2 (UniProt Q9UBD5) | -0.032 | 0.099 | -0.262 | -0.254 | -0.298 | -0.118 | 0.067 | 0.109 | 0.086 | 0.029 |
| NUP160 (UniProt Q12769) | -0.127 | 0.043 | -0.078 | -0.136 | -0.045 | -0.06 | -0.025 | -0.034 | -0.042 | -0.042 |
| MMS19 isoform 8 (UniProt Q96T76) | -0.014 | 0.092 | -0.038 | -0.027 | -0.205 | -0.002 | -0.021 | 0.02 | -0.055 | -0.019 |
| MRPL47 (UniProt Q9HD33) | 0.264 | -0.263 | -0.124 | 0.118 | 0.016 | 0.073 | -0.174 | -0.085 | 0.103 | -0.029 |
| NEDD4L (UniProt Q96PU5) | -0.037 | -0.062 | 0.015 | -0.134 | -0.103 | 0.031 | -0.097 | -0.078 | -0.022 | 0.01 |
| NUDCD2 (UniProt Q8WVJ2) | 0.017 | 0.033 | -0.119 | -0.216 | -0.171 | -0.026 | 0.02 | 0.066 | -0.1 | 0.077 |
| OPA1 isoform 2 (UniProt O60313) | -0.022 | 0.069 | -0.039 | -0.025 | -0.169 | -0.004 | 0.054 | -0.031 | -0.12 | 0.062 |
| NFATC3 (UniProt Q12968) | 0.041 | -0.064 | -0.121 | -0.316 | -0.042 | -0.3 | -0.073 | 0.191 | 0.01 | -0.01 |
| MRPS2 (UniProt Q9Y399) | 0.191 | 0.175 | -0.119 | 0.019 | -0.026 | -0.062 | 0.043 | 0.035 | -0.074 | 0.14 |
| OGFOD1 (UniProt Q8N543) | -0.042 | -0.033 | -0.015 | 0.039 | -0.009 | -0.021 | 0.01 | 0.078 | -0.05 | -0.04 |
